# Measured values taken from PubChem BioAssay (EPA / NIEHS).
# “And” between values parts separate entries of the source, which are not always exact repeats. Equal entries are not always repeated. Inconclusive results are not listed. The source made the active and inactive calls. How the source made its calls: active means hit-call score of the fitted dose curve at least 0.9, where 1 is the maximum; inconclusive means response in the unintended direction; inactive means score below 0.9.
# Assays:
# [1] = system: guinea pig Dopamine Transporter (DAT), gene 100714898; assay: NVS_TR_gDAT: NovaScreen (NVS) Transporter Assay for guinea pig Dopamine Transporter (DAT) (AID 2283369);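 further: active compounds lower bound radioligand signal relative to DMSO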
# Outline: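 Scintillation counts of filter-retained radioligand report binding to guinea pig striatal membranes after 2 h. Activity scored as signal loss relative to DMSO, first at 25 uM in duplicate, then in concentration series to 50 uM.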
# [2] = target: rat Androgen Receptor (AR), Ar (gene 24208) (UniProt P15207); assay: NVS_NR_rAR: NovaScreen (NVS) Nuclear Receptor Binding Assay for rat Androgen Receptor (AR) (AID 2283366)
# rat Androgen Receptor (AR), Ar (gene 24208), sequence (P15207 whole entry, looked up): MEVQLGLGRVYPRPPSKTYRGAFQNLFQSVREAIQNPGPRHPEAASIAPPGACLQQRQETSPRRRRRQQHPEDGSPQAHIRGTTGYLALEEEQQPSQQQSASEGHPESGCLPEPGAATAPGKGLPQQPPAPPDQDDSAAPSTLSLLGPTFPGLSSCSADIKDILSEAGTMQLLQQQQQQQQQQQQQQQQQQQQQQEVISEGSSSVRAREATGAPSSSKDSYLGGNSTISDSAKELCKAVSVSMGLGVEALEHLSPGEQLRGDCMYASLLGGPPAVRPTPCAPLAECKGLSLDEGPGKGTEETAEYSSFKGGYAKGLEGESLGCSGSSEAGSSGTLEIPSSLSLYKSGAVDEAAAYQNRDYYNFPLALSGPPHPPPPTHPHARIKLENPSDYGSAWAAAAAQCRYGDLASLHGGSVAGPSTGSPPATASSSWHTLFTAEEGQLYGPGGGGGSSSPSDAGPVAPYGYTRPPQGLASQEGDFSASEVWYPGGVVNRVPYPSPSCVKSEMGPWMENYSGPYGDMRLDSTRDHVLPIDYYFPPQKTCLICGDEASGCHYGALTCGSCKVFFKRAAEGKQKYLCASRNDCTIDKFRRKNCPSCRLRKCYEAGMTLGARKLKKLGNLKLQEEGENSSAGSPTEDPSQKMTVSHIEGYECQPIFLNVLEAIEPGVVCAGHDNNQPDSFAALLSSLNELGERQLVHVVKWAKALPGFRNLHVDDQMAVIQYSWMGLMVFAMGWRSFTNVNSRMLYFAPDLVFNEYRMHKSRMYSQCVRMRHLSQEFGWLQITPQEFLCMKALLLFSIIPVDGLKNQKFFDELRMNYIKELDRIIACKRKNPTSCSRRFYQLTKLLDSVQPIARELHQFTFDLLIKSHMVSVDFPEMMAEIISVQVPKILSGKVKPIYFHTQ
# Outline: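 Actives from a duplicate single-concentration (25 uM) primary run went on to concentration series. Displacement of radioligand was counted by filtration and scintillation, 18 h post-dose, using prostate extracts from testosterone-pretreated rats, with DMSO as baseline.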
# [3] = target: Nuclear receptor subfamily 1 group I member 2 (Homo sapiens) (UniProt O75469); assay: NVS_NR_hPXR: NovaScreen (NVS) Nuclear Receptor Binding Assay for human Pregnane X Receptor (PXR) (AID 2283365);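 further: a drop in FRET signal versus DMSO baseline means the compound binds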
# Nuclear receptor subfamily 1 group I member 2 (Homo sapiens), sequence (O75469 whole entry, looked up): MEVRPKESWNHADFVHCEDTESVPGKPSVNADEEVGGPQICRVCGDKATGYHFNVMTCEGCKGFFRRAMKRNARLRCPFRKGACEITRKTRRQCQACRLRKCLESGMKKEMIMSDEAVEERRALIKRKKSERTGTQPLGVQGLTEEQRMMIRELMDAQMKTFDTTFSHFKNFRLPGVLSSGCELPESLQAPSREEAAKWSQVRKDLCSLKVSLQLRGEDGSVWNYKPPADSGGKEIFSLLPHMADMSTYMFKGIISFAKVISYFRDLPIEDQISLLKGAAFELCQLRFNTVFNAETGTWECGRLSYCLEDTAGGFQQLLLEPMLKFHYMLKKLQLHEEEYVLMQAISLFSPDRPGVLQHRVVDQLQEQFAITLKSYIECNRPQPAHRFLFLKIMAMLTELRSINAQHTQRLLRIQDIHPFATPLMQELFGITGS
# Outline: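 Human PXR protein, cell-free; compound added, incubated 2 h, TR-FRET read. Signal decrease vs DMSO = binding. Screened 25 uM duplicate, actives re-run as dilution series.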
# [4] = target: Glucocorticoid receptor (Homo sapiens) (UniProt P04150); assay: NVS_NR_hGR: NovaScreen (NVS) Nuclear Receptor Binding Assay for human Glucocorticoid Receptor (GR) (AID 2283363);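 further: activity is loss of specific radioligand binding signal relative to DMSO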
# Glucocorticoid receptor (Homo sapiens), sequence (P04150 whole entry, looked up): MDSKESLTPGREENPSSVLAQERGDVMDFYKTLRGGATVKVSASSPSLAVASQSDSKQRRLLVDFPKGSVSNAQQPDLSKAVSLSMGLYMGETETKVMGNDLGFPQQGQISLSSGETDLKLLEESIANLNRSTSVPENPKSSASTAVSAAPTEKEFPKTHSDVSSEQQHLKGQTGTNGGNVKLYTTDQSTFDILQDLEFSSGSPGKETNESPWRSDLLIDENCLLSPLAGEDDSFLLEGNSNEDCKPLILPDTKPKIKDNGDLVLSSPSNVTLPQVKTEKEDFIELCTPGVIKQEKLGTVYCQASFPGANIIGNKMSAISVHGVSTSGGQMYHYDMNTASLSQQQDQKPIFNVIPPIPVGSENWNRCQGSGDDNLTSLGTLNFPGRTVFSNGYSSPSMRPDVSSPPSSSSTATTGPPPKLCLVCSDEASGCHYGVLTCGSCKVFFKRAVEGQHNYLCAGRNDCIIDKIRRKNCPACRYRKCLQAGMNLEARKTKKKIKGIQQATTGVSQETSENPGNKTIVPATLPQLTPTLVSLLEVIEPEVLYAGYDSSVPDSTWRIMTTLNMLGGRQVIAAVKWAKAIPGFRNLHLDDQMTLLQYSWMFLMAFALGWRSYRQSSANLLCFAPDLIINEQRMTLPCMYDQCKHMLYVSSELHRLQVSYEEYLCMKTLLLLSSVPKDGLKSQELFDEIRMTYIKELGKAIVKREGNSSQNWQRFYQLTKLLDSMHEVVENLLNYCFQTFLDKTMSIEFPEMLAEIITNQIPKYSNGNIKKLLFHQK
# Outline: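 Single-readout cell-free binding: radioligand plus extracted receptor, 16-hour dosing, filter radiodetection; 25 uM duplicate primary, concentration series secondary.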
# [5] = target: guinea pig Sigma Receptor, Non-selective Binding, SIGMAR1 (gene 100135589) (UniProt Q60492); assay: NVS_OR_gSIGMA_NonSelective: NovaScreen (NVS) Nuclear Receptor Binding Assay for guinea pig Sigma Receptor, Non-selective Binding (AID 2283367)
# guinea pig Sigma Receptor, Non-selective Binding, SIGMAR1 (gene 100135589), sequence (Q60492 whole entry, looked up): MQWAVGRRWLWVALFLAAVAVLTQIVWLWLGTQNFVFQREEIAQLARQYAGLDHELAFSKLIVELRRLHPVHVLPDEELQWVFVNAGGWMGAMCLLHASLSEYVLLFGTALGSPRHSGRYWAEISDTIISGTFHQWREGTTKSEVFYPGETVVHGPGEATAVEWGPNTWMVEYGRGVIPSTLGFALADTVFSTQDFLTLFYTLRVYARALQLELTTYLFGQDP
# Outline: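 Test chemicals were screened in duplicate at 25 uM, then in concentration series if active, against radioligand binding to guinea pig brain membranes; filtration and scintillation counting at 1 h measured remaining bound ligand.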
# [6] = system: rat Norepinephrine Transporter (NET), gene 83511; assay: NVS_TR_rNET: NovaScreen (NVS) Transporter Assay for rat Norepinephrine Transporter (NET) (AID 2283373)
# Outline: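 Competitive radioligand displacement at the rat NET using forebrain membrane preparations, 1 h incubation, filter-based scintillation readout. Primary testing in duplicate at a single 25 uM concentration; confirmed actives retested across concentrations.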
# [7] = target: human Thyroid Receptor Alpha (TRa), THRA (gene 7067) (UniProt P10827); assay: NVS_NR_hTRa_Antagonist: NovaScreen (NVS) Nuclear Receptor Binding Assay for human Thyroid Receptor Alpha Antagonism (TRa) (AID 2283362);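 further: activity is loss of signal relative to DMSO baseline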
# human Thyroid Receptor Alpha (TRa), THRA (gene 7067), sequence (P10827 whole entry, looked up): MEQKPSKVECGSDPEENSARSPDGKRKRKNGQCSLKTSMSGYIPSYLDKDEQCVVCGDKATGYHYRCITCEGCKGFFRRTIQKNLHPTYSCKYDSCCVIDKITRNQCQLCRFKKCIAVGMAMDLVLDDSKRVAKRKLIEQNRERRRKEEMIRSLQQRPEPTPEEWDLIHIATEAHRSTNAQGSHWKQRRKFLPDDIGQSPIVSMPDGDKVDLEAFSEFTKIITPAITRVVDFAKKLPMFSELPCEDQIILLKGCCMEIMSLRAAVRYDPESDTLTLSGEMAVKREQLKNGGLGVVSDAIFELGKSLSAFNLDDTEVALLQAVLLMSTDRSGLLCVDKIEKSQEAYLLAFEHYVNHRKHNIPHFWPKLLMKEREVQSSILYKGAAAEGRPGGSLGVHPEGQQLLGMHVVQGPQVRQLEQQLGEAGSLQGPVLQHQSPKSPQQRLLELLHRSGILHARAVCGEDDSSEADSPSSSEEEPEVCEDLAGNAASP
# Outline: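 Extracted protein, cell-free; 1 h incubation after dosing; AlphaLISA chemiluminescence binding readout. DMSO = baseline/neg ctrl; signal loss = activity. Primary: duplicate, 25 uM; secondary: conc. series on actives.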
# [8] = target: Peroxisome proliferator-activated receptor gamma (Homo sapiens) (UniProt P37231); assay: NVS_NR_hPPARg: NovaScreen (NVS) Nuclear Receptor Binding Assay for human Peroxisome Proliferator-activated Receptor gamma (PPARg) (AID 2283370)
# Peroxisome proliferator-activated receptor gamma (Homo sapiens), sequence (P37231 whole entry, looked up): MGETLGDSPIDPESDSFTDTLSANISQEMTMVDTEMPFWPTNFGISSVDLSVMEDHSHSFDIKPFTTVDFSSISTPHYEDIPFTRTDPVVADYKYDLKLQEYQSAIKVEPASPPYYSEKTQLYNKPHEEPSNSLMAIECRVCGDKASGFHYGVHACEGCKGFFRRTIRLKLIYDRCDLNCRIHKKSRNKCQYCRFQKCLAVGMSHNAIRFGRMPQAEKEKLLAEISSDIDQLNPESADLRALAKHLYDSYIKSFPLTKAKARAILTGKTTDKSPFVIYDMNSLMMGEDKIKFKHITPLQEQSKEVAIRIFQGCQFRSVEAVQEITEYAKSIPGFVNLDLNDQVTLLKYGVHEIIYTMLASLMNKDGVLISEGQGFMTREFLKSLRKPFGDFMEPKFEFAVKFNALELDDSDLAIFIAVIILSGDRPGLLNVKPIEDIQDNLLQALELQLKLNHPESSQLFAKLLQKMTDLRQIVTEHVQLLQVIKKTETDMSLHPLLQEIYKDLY
# Outline: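 Chemicals were tested first in duplicate at 25 uM, then in concentration series if active. Binding to cell-free PPARg protein was measured by fluorescence polarization after 2 h, with loss of signal scored against DMSO.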
# [9] = target: Retinoic acid receptor alpha (Homo sapiens) (UniProt P10276); assay: NVS_NR_hRARa_Agonist: NovaScreen (NVS) Nuclear Receptor Binding Assay for human Retinoic Acid Alpha Receptor Agonism (RAR) (AID 2283361)
# Retinoic acid receptor alpha (Homo sapiens), sequence (P10276 whole entry, looked up): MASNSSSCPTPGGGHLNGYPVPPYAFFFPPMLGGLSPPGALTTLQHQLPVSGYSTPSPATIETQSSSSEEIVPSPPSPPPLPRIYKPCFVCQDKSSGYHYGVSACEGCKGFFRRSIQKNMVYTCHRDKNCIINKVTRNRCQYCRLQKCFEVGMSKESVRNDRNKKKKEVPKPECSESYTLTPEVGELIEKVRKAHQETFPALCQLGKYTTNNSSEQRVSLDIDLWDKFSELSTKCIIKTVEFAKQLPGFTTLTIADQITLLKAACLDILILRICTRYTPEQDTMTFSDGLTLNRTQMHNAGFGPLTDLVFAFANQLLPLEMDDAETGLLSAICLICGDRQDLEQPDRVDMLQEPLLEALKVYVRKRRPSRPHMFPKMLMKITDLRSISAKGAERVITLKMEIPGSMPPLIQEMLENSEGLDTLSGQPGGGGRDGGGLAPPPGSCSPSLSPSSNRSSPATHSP
# Outline: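 Compounds screened at 25 uM, duplicate, then in concentration series if active. Detection: TR-FRET gain of signal versus DMSO after 2 h with cell-free extracted RARα.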
smiles,measurement,setting,value
O=C(c1ccccc1)c1ccccc1,outcome,[1],inactive
CN(Cc1cnc2nc(N)nc(N)c2n1)c1ccc(C(=O)N[C@@H](CCC(=O)O)C(=O)O)cc1,outcome,[2],inactive
same,outcome,[1],inactive
Cc1ccc(S(=O)(=O)O)cc1,outcome,[3],inactive
CC1=NN(c2ccccc2)C(=O)C1,AC50,[4],45.7 µM (active)
CCCCc1oc2ccccc2c1C(=O)c1cc(I)c(OCCN(CC)CC)c(I)c1,AC50,[1],17.8 µM (active)
Clc1ccc(Nc2nnc(Cc3ccncc3)c3ccccc23)cc1,AC50,[1],6.66 µM (active)
CCCCCc1ccc(O)cc1,AC50,[1],10.5 µM (active)
CN(C)c1ccc(C(=C2C=CC(=[N+](C)C)C=C2)c2ccccc2)cc1,AC50,[5],9.34 µM (active) and 12.5 µM (active)
same,AC50,[1],4.17 µM (active) and 3.93 µM (active)
CN(C)CCOC(c1ccccc1)c1ccccc1,AC50,[1],6.23 µM (active)
same,AC50,[6],2.98 µM (active)
COC1=CC(=O)C[C@@H](C)[C@]12Oc1c(Cl)c(OC)cc(OC)c1C2=O,AC50,[1],3.8 µM (active)
CCCCC=O,outcome,[7],inactive
CCCCCCCCCCCCCCCCCC[N+](C)(C)Cc1ccccc1,AC50,[5],2.32 µM (active)
C=CC(C)(CCC=C(C)C)OC(C)=O (centres undefined),outcome,[8],inactive
CCCCCCCCCCCC(=O)O,outcome,[3],inactive
same,outcome,[8],inactive
CCCCCCCCCC=CCC1CC(=O)OC1=O (centres undefined),outcome,[3],inactive
same,AC50,[8],25 µM (active)
CCC(=O)O,AC50,[4],0.202 µM (active)
Cc1cc(C(=C2C=CC(=Nc3ccc(S(=O)(=O)O)cc3)C=C2)c2ccc(Nc3ccc(S(=O)(=O)O)cc3)cc2)cc(S(=O)(=O)O)c1N,AC50,[9],17.5 µM (active)
same,outcome,[7],inactive
same,AC50,[4],1.32 µM (active)
same,AC50,[3],0.574 µM (active)
same,AC50,[2],1.22 µM (active)
same,outcome,[8],inactive
CC(O)COc1ccccc1 (centres undefined),outcome,[8],inactive
CCN(CC)CC,outcome,[5],inactive
N=C(N)c1ccc(OCCCCCOc2ccc(C(=N)N)cc2)cc1,AC50,[1],2.07 µM (active)
same,outcome,[6],inactive
O=C(O)c1cccc(C(=O)O)n1,AC50,[7],28.1 µM (active)
CCCCCCCCCCCCOC(=O)c1cc(O)c(O)c(O)c1,AC50,[4],12.7 µM (active)
same,outcome,[8],inactive
